From ChEMBL document CHEMBL1201862, “PubChem BioAssay data set” (2004) come the findings set out here.

Each structure is given as a SMILES string. In all, about 400,000 compounds went through this assay and about 2,100 (0.53%) were called active. Roughly 14% stayed inconclusive and do not appear here. The rule behind the calls is not given here. For the sample, actives were picked, then their nearest neighbours and some compounds at random.

Ataxin-2 (Homo sapiens), sequence (Q99700 whole entry): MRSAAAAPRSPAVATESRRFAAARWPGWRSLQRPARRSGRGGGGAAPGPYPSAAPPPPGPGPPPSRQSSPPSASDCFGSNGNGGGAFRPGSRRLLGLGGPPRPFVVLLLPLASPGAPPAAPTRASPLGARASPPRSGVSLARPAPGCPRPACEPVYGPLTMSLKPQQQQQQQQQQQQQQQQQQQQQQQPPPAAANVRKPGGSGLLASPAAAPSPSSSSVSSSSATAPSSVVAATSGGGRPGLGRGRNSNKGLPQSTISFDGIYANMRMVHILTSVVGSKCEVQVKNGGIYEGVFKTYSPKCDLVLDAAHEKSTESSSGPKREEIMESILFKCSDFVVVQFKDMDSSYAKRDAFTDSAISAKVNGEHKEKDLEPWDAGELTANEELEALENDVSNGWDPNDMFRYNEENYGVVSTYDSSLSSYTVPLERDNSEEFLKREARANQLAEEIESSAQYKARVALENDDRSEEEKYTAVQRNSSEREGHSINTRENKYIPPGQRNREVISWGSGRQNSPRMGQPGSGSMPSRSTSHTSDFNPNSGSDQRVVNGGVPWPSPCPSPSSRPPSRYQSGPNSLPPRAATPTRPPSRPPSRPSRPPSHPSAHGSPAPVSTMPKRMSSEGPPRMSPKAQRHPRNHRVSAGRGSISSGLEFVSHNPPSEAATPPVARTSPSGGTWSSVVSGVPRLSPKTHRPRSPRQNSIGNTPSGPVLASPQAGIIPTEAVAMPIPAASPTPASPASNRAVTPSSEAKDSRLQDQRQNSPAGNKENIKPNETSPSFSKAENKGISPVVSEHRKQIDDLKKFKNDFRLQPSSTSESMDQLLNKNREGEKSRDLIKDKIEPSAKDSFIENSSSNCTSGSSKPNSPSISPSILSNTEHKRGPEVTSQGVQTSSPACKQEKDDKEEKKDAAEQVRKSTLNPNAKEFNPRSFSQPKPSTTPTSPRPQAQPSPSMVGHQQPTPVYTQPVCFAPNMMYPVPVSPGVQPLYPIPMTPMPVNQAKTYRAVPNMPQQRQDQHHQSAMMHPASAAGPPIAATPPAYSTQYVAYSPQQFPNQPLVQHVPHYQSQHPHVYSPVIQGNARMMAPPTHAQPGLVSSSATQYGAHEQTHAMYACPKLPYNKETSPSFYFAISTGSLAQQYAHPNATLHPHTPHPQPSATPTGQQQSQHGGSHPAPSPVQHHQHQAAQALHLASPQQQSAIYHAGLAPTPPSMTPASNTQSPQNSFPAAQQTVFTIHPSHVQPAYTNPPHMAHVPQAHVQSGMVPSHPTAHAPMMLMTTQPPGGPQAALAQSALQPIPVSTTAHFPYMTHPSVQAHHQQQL

The test has as its target Ataxin-2 (Homo sapiens) (UniProt Q99700). Description: qHTS for Inhibitors of ATXN expression. It is filed as functional.
On to `Cc1cc(-c2nc3cccnc3s2)ccc1NS(=O)(=O)c1cccs1`, for which the Potency result was “inactive”.
With `CCOc1ccc(/C=C/C(=O)c2cc(Br)ccc(=O)c2O)cc1`, the Potency is 22.4 µM (active).
The result for `CCN(CC)c1ccc2c(C)c(Cl)c(=O)oc2c1` reads “inactive”.
As for `CC(C)OC(=O)CC(=O)CSc1nc2c(c(-c3cccs3)c1C#N)CCC2`, the entry is “inactive”; as for `COc1ccccc1Cc1c(C2CCCCC2)nc2ccc(C)cn12`, 20 µM (active); as for `COc1ccc(CCN(C(=O)/C=C/C(=O)O)C2CC(=O)N(c3ccccc3)C2=O)cc1` (stereo not drawn), “inactive”.
Consider `COc1ccc([N+](=O)[O-])cc1NC(=O)C(C)OC(=O)CN1C(=O)C2CC=CCC2C1=O` (stereo not drawn), for which the Potency result was “inactive”.
The result for `CCn1cc(C2C3=C(O)CCCC3=NC(C)=C2C(=O)Nc2ccc(Br)cn2)c(C)n1` (stereo not drawn) reads “inactive”; that for `C#CCOCCOCCOCCNc1nc(N2CCN(C(=O)CCCCCCCCCCNC(=O)[C@@H](CCC(=O)O)n3cc(CCCCCN)nn3)CC2)nc(N2CCN(C(=O)CCCCCCCCCCNC(=O)[C@H](CCCCN)n3cc(C[C@@H](C)CC)nn3)CC2)n1`, 31.6 µM (active); that for `COC(=O)C1=NN(c2ccc(C)cc2)C2C(=O)N(c3ccccc3OC)C(=O)C12` (stereo not drawn), “inactive”.
For `COc1ccc(-c2nn(-c3ccccc3)cc2/C=N/N=C(N)N)cc1OC`, the Potency is 39.8 µM (active).
As for `Cc1cn(-c2cc(C(=O)Nc3ccc(C)c(NC(=O)C(=O)c4c[nH]c5ccccc45)c3)cc(C(F)(F)F)c2)cn1`, the Potency is 20 µM (active).
As for `COc1cccc(-c2sc3ccccc3c2-c2ccc(OCCN3CCCCC3)cc2)c1`, the figure is 28.2 µM (active).
As for `CC(=O)Oc1ccc(OC(C)=O)c(SCCCCCCl)c1`, the Potency result is “inactive”.
`C=CCn1cc(/C=C/c2cc[n+](C)cc2)c2ccccc21`: the Potency result is “inactive”.
As for `COc1ccc(-c2[nH]c(-c3ccc4c(c3)OCO4)nc2-c2ccccc2)cc1`, the figure is 44.7 µM (active); as for `CCCCCC(=O)NC(=S)Nc1ccc(Cl)cn1`, “inactive”; as for `O=C(C1=NN(c2ccccc2)C2C(=O)N(c3ccccc3Cl)C(=O)C12)c1ccccc1` (stereo not drawn), “inactive”.
As for `COC(=O)[C@H](Cc1ccccc1)NC(=O)NCc1ccccc1`, the entry is “inactive”.
The result for `Cc1ccc(-n2nc(C)c3c(C(=O)OCC(=O)N(C)C4CCS(=O)(=O)C4)cc(-c4ccccc4)nc32)cc1` (stereo not drawn) reads “inactive”.
On to `COc1ccc(OCC(O)Cn2c(=N)n(Cc3ccccc3)c3ccccc32)cc1` (stereo not drawn), for which the Potency was 35.5 µM (active).
As for `Cc1ccc(OC(=O)c2ccncc2)c(C)c1`, the entry is “inactive”; as for `CCc1c(O)nc2c(c(C)nn2-c2ccccc2)c1C`, “inactive”; as for `CC1(C)CC(N/C=C2/C(=O)N(Cc3ccc4c(c3)OCO4)C(=O)c3ccccc32)CC(C)(C)N1`, 21.2 µM (active).
Consider `C=CCN1CCN(C(=O)CSc2ccccc2)CC1`, for which the Potency entry was “inactive”.
With `Cc1c(OC(C)C(=O)NCCN2CCOCC2)ccc2c3c(c(=O)oc12)CCC3` (stereo not drawn), the Potency entry was “inactive”.
As for `CCCCCCCNC(=O)C1(CC2CC(c3ccc(Cl)cc3)=NO2)CCNCC1` (stereo not drawn), the Potency is 25.1 µM (active).
For `CCc1ccc(/C=C2\Oc3c(ccc(O)c3CN3CCN(CCO)CC3)C2=O)cc1`, the Potency result was “inactive”.
As for `CCOC(=O)C1(CCOc2ccccc2)CCN(Cc2ccc(C#CCCO)cc2)CC1`, the entry is “inactive”.
The result for `CCCOC(=O)c1ccc(Oc2c(C)n[nH]c2-c2ccc(OCC)cc2O)cc1` reads 31.6 µM (active); that for `COc1cc(Cl)cc(/C=N/NC(N)=O)c1O`, “inactive”.
Regarding `c1ccn2c(c1)nc1c2nc2ccccn21`, the Potency entry was “inactive”.
`Cc1cccc(NC(=S)N(CCCN2CCCC2)Cc2cccn2Cc2ccc(Cl)cc2)c1`: the Potency was 25.1 µM (active).
As for `COc1ccc(C2=CC(c3ccc(N(C)C)cc3)n3nnnc3N2)cc1` (stereo not drawn), the entry is “inactive”; as for `CC(NC(=O)OC(C)(C)C)C(=O)Oc1ccc2ccc(=O)oc2c1` (stereo not drawn), “inactive”.
As for `NC(=S)NN=Cc1nccc2c(C(F)(F)C(F)(F)C(F)(F)F)cccc12`, the figure is 1 µM (active); as for `Cc1cc(C)c2c(N)c(C(=O)N/N=C/c3cccs3)sc2n1`, “inactive”.
Consider `O=S(=O)(c1ccc2ccccc2c1)N1CCc2ccccc21`, for which the Potency result is “inactive”.
The result for `Cc1ccc(C2=NN(C(=O)CCl)C(c3cccs3)C2)o1` (stereo not drawn) reads 9.47 µM (active).
The result for `Cc1ccccc1-c1nnn(CC(=O)Nc2ccc3c(c2)OCO3)n1` reads “inactive”; that for `Cc1cc(/N=C/C=C2/N(C)c3ccccc3C2(C)C)n(CCC#N)n1`, 15.8 µM (active).
The result for `N#Cc1nc(/C=C/c2ccccc2)oc1NCCCN1CCOCC1` reads “inactive”.
Regarding `Cn1/c(=N/N=C/c2ccccn2)sc2ccccc21`, the Potency entry was “inactive”.
`O=C(O)c1cc(Cl)ccc1-c1ccc(/C=C/c2cc(C(F)(F)F)nc(O)n2)o1`: the Potency entry was “inactive”.
In the case of `Cc1nc(Sc2ccc(Cl)cc2)c(C#N)c(C)c1[N+](=O)[O-]`, the Potency result is “inactive”.
For the compound `COc1ccc(CCNC(=O)c2c(C)nn(-c3ccc(F)cc3)c2-n2cccc2)c(OC)c1OC`, the Potency is 35.5 µM (active).
For `Cn1cc(/C=C/c2cc[n+](C)cc2)c2cc(F)ccc21`, the Potency entry is “inactive”.
The result for `Cc1ccc(C(=O)NNC(=O)COC(=O)COc2ccccc2C#N)cc1` reads “inactive”.
In the case of `CN1CCN(S(=O)(=O)c2ccc(Sc3nnnn3-c3ccccc3)c([N+](=O)[O-])c2)CC1`, the Potency is 39.8 µM (active).
Turning to `Oc1ccc(CN2CCc3ccccc3C2)c2cccnc12`, the Potency was 7.94 µM (active).
As for `Cc1ccc(S(=O)(=O)Nc2nc3n(n2)C(c2ccc(F)cc2)C=C(c2ccccc2)N3)cc1` (stereo not drawn), the entry is “inactive”; as for `COc1ccc(-n2nc(C)c3onc(C)c3c2=O)cc1`, “inactive”; as for `O=c1c2ccccc2oc2ccc(C#CC3(O)CCCCC3)cc12`, 28.2 µM (active).
As for `O=C(COC(=O)COc1cccc(C(F)(F)F)c1)Nc1ccc(N2CCOCC2)cc1`, the entry is “inactive”; as for `Nc1c(C(=O)Nc2ccc(Br)cc2)sc2nc(-c3ccco3)ccc12`, “inactive”; as for `O=C(O)c1ccc(Nc2nc(-c3ccccc3)c3ccccc3n2)cc1`, “inactive”.
Take `NC(=O)CC(NC(=O)c1ccc(Br)cc1)c1ccc(N2CCCCCCC2)c([N+](=O)[O-])c1` (stereo not drawn): the Potency is 31.6 µM (active).
Turning to `CCOC(=O)C1=Nc2ccccc2C1=[N+]=[N-]`, the Potency was 39.8 µM (active).
Turning to `C[C@@H]1C(c2cccc(Cl)c2)=NN(c2ccccc2)[C@H]1C(=O)N1CCOC1=O`, the Potency result was “inactive”.
For the compound `Nc1c(Cl)cc(-c2nc3cc(C(=O)NCCO)ccc3c(O)c2O)cc1Cl`, the Potency result was “inactive”.
As for `COc1ccc(OC)c(-c2noc(CSc3nnc(Cc4ccccc4)n3-c3cccc(C)c3)n2)c1`, the figure is 22.4 µM (active); as for `O=C1NC[C@@H](Cc2cccc3ccccc23)N(CCc2cc(C(F)(F)F)cc(C(F)(F)F)c2)C1=O`, 31.6 µM (active); as for `CCOc1ccc(NC(=O)C2CCCN(c3nn4c(=O)cc(C)nc4s3)C2)cc1` (stereo not drawn), “inactive”.
As for `COc1cc(/C=N/NC(=O)C(=O)NCc2ccco2)ccc1O`, the entry is “inactive”; as for `Cn1cc(C(=O)CCl)c2ccccc21`, 35.5 µM (active).
The result for `O=c1c(O)c(-c2ccccc2)oc2ccccc12` reads “inactive”.
As for `O=C(NCc1ccccc1Cl)[C@H]1CCCN1C(=O)[C@H]1CCCN1C(=O)c1cccc2ccccc12`, the Potency was 10 µM (active).
For the compound `CC(NCC(O)COCCC12CC3CC(CC(C3)C1)C2)c1ccccc1` (stereo not drawn), the Potency is 39.8 µM (active).
As for `C=C1C(=O)OC2C1CCC(C)=CCCC1(C)OC21` (stereo not drawn), the figure is 22.4 µM (active); as for `O=C(O)COc1ccc(/C=C/c2nc3ccc([N+](=O)[O-])cc3s2)cc1`, “inactive”; as for `CN1C(=O)c2ccc(N3CCCC3)cc2C1=O`, “inactive”.
Regarding `Cn1c(C(=O)N2CCOCC2)cc2c(=O)n3ccccc3nc21`, the Potency result is “inactive”.
On to `COc1ccccc1CCN1COc2c(cc3c(C)c(C)c(=O)oc3c2C)C1`, for which the Potency entry is “inactive”.
As for `CN(O)C(=S)c1ccccc1`, the figure is 8.91 µM (active); as for `Cc1cccn2c(=O)c3cc(C(=O)NCCCN4CCCC4=O)n(C)c3nc12`, “inactive”; as for `C/N=c1\scc(C)n1/N=C/c1cc(Br)c(O)c(Br)c1`, “inactive”.
The result for `O=C(CCl)Nc1ccc(S(=O)(=O)NC2=NCCCCC2)cc1` reads 13.4 µM (active); that for `C=CCn1c(=O)c(C#N)cc2c(=O)n3ccccc3nc21`, “inactive”.
For the compound `Cc1cccc(C(=O)NCC(=O)OCC(=O)N2CCc3ccccc32)c1`, the Potency result is “inactive”.
On to `O=C(N/N=C/c1sc(N2CCOCC2)nc1-c1ccccc1)c1ccc(O)cc1`, for which the Potency entry is “inactive”.
With `CC(C)=CC(=O)N1CCC(N2CCC(C(=O)N3CCOCC3)CC2)CC1`, the Potency result is “inactive”.
For `Cc1ccc(-c2nc3n(n2)C(c2ccccc2C)C=C(c2ccc(Cl)cc2)N3)cc1` (stereo not drawn), the Potency entry is “inactive”.
Turning to `O=C(Oc1cc2oc(=O)c3c(c2cc1Cl)CCCC3)c1cccs1`, the Potency entry was “inactive”.
`Cc1nc2ccc(C(=O)Nc3cccc(OCC(=O)N(C)C)c3)cn2c1N(C)CC1CCCCC1`: the Potency was 35.5 µM (active).
With `O=C(O)c1ccc(Cn2cc(/C=C\[N+](=O)[O-])c3ccccc32)o1`, the Potency result was “inactive”.
Consider `CC1=C(C(=O)c2ccccc2)C(c2ccc(O)cc2)NC(S)=N1` (stereo not drawn), for which the Potency entry is “inactive”.
Take `Cc1ccc(NC(=O)CNc2ccccc2CN(C)C2CCCCC2)cc1`: the Potency entry is “inactive”.
The result for `COc1ccc(/N=C/C2=C(O)c3c(sc(C)c3C)N(C)S2(=O)=O)cc1` reads “inactive”.
On to `CC1(C(=O)NNC(=O)c2ccc(=O)oc2)CC1Br` (stereo not drawn), for which the Potency result is “inactive”.
The result for `Nc1ccc(C#Cc2ccc3c(=O)c4ccccc4oc3c2)cc1` reads “inactive”; that for `COc1cccc(CNn2cnnc2)c1O`, “inactive”; that for `CCC(C)NC(=O)c1oc2ccc(S(=O)(=O)N3CCC4(CC3)OCCO4)cc2c1C` (stereo not drawn), “inactive”.
The result for `COc1ccc(C(=O)OCc2ccc(C)cc2)cc1S(=O)(=O)N1CCOCC1` reads “inactive”; that for `O=[N+]([O-])c1ccc(-c2cn3nc(-c4ccccc4)c(-c4ccccc4)nc3n2)cc1`, “inactive”; that for `Cc1ccc2[nH]c(NC3=NC(=O)c4ccccc43)nc2c1`, “inactive”.
For `Nc1nnnn1/N=C/c1cc(Cl)cc(Cl)c1O`, the Potency entry is “inactive”.
As for `O=C(NNc1c2ccccc2nc2ccccc12)c1ccccc1O`, the figure is 35.5 µM (active); as for `Cc1cc(/N=C/C=C2\N(C)c3ccccc3C2(C)C)n(CCC#N)n1`, 31.6 µM (active).
